Measurements from PubChem BioAssay AID1259343 (VanderVen Lab, College of Veterinary Medicine, Cornell …, 2017).
Screen size: about 6,200 compounds; about 2,900 (47%) were called active. The set was probably picked from earlier hits. The list shows a part of the results. A number with no mark means an inactive call. No stated cut-off is given here; in the data, active means inhibition above about 50%; inactive means the rest.

Assay: Mycobacterium tuberculosis growth inhibition, primary screen (AID 1259343)
Conditions: inhibition: at 10 µM, stronger effect = higher value; outcome: 10 uM

| SMILES | inhibition |
| --- | --- |
| Cc1[nH]nc(C(=O)N(Cc2cccc(F)c2)CC2CCCO2)c1Br (stereo not drawn) | -6.44% |
| Cc1c(C(=O)NCc2ccccc2C(F)(F)F)sc(=O)n1Cc1ccccc1F | 21% |
| CCCn1cc(SCC(=O)N2CCc3ccccc32)c2ccccc21 | 16.9% |
| O=[N+]([O-])c1cnc(Nc2cccc(O)c2)c([N+](=O)[O-])c1 | 75.9% (active) |
| COc1ccc(-n2nnc3c(SCc4cccc(Cl)c4)ncnc32)cc1 | -33.7% |
| N#Cc1c(SCc2ccccc2)n[nH]c1-c1cccs1 | 37.8% |
| COc1cccc(OCCCOc2ccc([N+](=O)[O-])cc2)c1 | 27.9% |
| Clc1ccc(CNCc2cn[nH]c2-c2ccc(-c3ccccc3)cc2)s1 | 74.1% (active) |
| O=S(=O)(Nc1ncnc2sc3c(c12)CCC3)c1cccs1 | 101% (active) |
| Cc1cccc(C(=O)NCCn2ncccc2=O)c1 | 97.8% (active) |
| Cc1ccc(-n2nc(C(=O)c3ccc(Cl)cc3)c(N)c(C#N)c2=O)cc1 | 94.6% (active) |
| O=C(CN1CCCC1c1ccsc1)Nc1ccccc1Br (stereo not drawn) | 41.9% |
| CCCc1cc(=O)[nH]c(-n2nc(C)cc2NC(=O)c2ccc(OC)c(OC)c2)n1 | 102% (active) |
| S=c1oc(-c2sc3ccccc3c2Cl)nn1CN1CCOCC1 | 1.82% |
| CC(C)c1cccc(-c2nc3c(NCc4ccccn4)nccc3[nH]2)c1 | 82.7% (active) |
| Cc1nn(C(C)(C)C)c(C)c1C(=O)NCC1CCCCCCC1 | 80.2% (active) |
| O=C(Cc1noc(C2CC2c2ccc(Cl)cc2)n1)NC1CCCC1 (stereo not drawn) | 91.9% (active) |
| CC(=O)Oc1ccc2c(=O)oc(COc3ccc(C)c(C)c3)nc2c1 | 60.8% (active) |
| Cc1ccc(-c2cc(C(F)F)nc(S(C)(=O)=O)n2)cc1 | 90.4% (active) |
| O=C(CCC(F)(F)F)N1CCC(CO)(CCc2ccccc2)CC1 | 25.8% |
| O=c1[nH]c2ccccc2n1CCCSc1nnc(COc2ccccc2Cl)o1 | 42.5% |

| SMILES | inhibition |
| --- | --- |
| CC(C)c1ccc(NC=C2C(=O)OC(C)(C)OC2=O)cc1 | 85.2% (active) |
| COc1ccccc1C1(O)CCN(CCCn2c3ccccc3c3ccccc32)CC1 | 51.9% (active) |
| c1nc(Nc2ccc3c(c2)OCCO3)c2c3c(sc2n1)CCCC3 | -26.9% |
| CC(=NNC(=O)c1cc(-c2ccc(Cl)s2)[nH]n1)c1ccccc1O | 40.9% |
| CCCc1cc(=O)[nH]c(-n2nc(C)cc2NC(=O)C(C)(C)Oc2ccc(Cl)cc2)n1 | 2.87% |
| COc1ccc(C2CC(=O)c3cc([N+](=O)[O-])ccc3O2)cc1 (stereo not drawn) | 96.6% (active) |
| ClC1(Cl)CC1Cn1c(Cc2ccccc2)nc2ccccc21 (stereo not drawn) | 25.7% |
| O=C1CCC(C(=O)Nc2ccc(F)c(-n3cccc3)c2)CN1 (stereo not drawn) | 68.1% (active) |
| Cc1ccc(Cn2nnc3c(SCc4cccnc4)ncnc32)cc1 | 58.1% (active) |
| Cc1ccc(OCC2CCCN(Cc3ccc(C#CCO)s3)C2)cc1 (stereo not drawn) | 82.9% (active) |
| NCC[C@H](O)C(=O)N[C@@H]1C[C@H](N)[C@@H](O[C@H]2O[C@H](CN)[C@@H](O)[C@H](O)[C@H]2O)[C@H](O)[C@H]1O[C@H]1O[C@H](CO)[C@@H](O)[C@H](N)[C@H]1O | 98.7% (active) |
| COCCCNc1ncnc2c1c(-c1ccccc1)cn2-c1ccc(F)cc1 | 98.3% (active) |
| COc1ccc(CC(=O)N(CC(=O)N2CCc3sccc3C2c2ccc(Cl)cc2Cl)Cc2ccc(F)cc2)cc1 (stereo not drawn) | 3.26% |
| CC(C)C(=O)Nc1sc2c(c1-c1nc3ccccc3s1)CCN(C)C2 | 85.9% (active) |
| CCCCSC1=C(C#N)C(=O)NC(C)S1 (stereo not drawn) | 27.6% |
| Cc1csc2nc(O)c(C(=O)NCc3ccc(F)cc3)c(=O)n12 | 74.4% (active) |
| CCCCCNC(=O)N1CC2C3CCC(C3)C21 (stereo not drawn) | 28.6% |
| O=C(/C=C/C(=O)Oc1ccccc1C(=O)O)Oc1ccccc1C(=O)O | 26.7% |
| CC(C)c1ccc(Nc2nccc3c2ncn3Cc2ccccc2)cc1 | 73% (active) |
| O=C(c1ccc(Cl)cc1)c1c(O)cc(-c2ccc(Cl)cc2)oc1=O | 84% (active) |
| Clc1cnc(NN=Cc2cccs2)c(Cl)c1 | -11.6% |

| SMILES | inhibition |
| --- | --- |
| O=C(/C=C/c1ccc(O)cc1)c1ccccc1O | 47.6% |
| Fc1ccc(NN=Cc2ccc3c(c2)OCCO3)c(F)c1 | 37% |
| CCOc1ccc(OCCOCCOc2ccccc2)cc1 | 92.7% (active) |
| Clc1ccc2nc(SCCC3CCCCC3)[nH]c2c1 | 23.7% |
| CCc1cc(=O)[nH]c(-n2nc(C)cc2NC(=O)c2ccc(-c3ccccc3)cc2)n1 | 103% (active) |
| Clc1ccc(C2CC(c3ccc(Cl)cc3)n3ncnc3N2)cc1 (stereo not drawn) | -10.5% |
| Brc1ccc(CSc2nc3ncccc3[nH]2)cc1 | 34% |
| O[C@@H]1CNCC[C@H]1CNCc1cccc(Oc2cccc(C(F)(F)F)c2)c1 | 9.4% |
| CN(Cc1cnn(-c2ccc(F)cc2)c1)Cc1nc(CC2CC2)no1 | 23% |
| Cc1ccc2nc(-c3ccc(NS(C)(=O)=O)cc3)sc2c1 | 29.5% |
| CC(C(=O)NCc1ccccc1Cl)n1nnc(-c2ccco2)n1 (stereo not drawn) | 56.3% (active) |
| O=S(=O)(NCC1CCC(c2ccccc2)CC1)C1CCOCC1 (stereo not drawn) | -0.68% |
| CC(C)c1ccccc1OCCOc1cccc2cccnc12 | 61.7% (active) |
| CC(C)N(CC(=O)N(CCc1c[nH]c2ccccc12)Cc1ccc(C(C)(C)C)cc1)CC(O)COCc1ccco1 (stereo not drawn) | 53.8% (active) |
| COc1cc(C)ccc1S(=O)(=O)NC(=O)C1(C)CCN1C(=O)Cc1ccc(Cl)cc1Cl (stereo not drawn) | 47.9% |
| CCN1c2ccccc2N(C)[C@]1(C)c1ccccc1 | 68.3% (active) |
| FC(F)(F)c1ccccc1Oc1ccc2c(C3CC3)noc2n1 | 92.9% (active) |
| CC(C)(C)C(=O)NC(=S)NCc1ccccc1 | 87% (active) |
| Cc1cc(=O)[nH]c(-n2nc(C)cc2NC(=O)c2cccc([N+](=O)[O-])c2C)n1 | 100% (active) |
| COc1cc(-c2cccc(O)c2)ncn1 | 93.2% (active) |
| CN(C)C(=O)C1(CNC(=O)Nc2ccc(F)c(C(F)(F)F)c2)CCCC1 | 4.66% |
